Source: PubChem
Sampled rows, rich in hits. Any-hit rate of the full collection: about 1.2%.
Platelet DG rel: platelet dense granule release activity; 300,000 compounds, 0.22% hits; human platelet-rich plasma, SFLLRN dense granule ATP release, luminescence; inhibition, %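 (compounds screened at 7.5 µM in platelet-rich plasma)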;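 active = mean replicate score, as percent of positive control, at or above 50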
Yeast superoxide: yeast age-related superoxide inhibition as caloric restriction mimetic | S. cerevisiae aged cells, superoxide DHE fluorescence; active compounds read low | superoxide response (% of plate mean), % at 10 µM | 330,000 compounds, 0.18% hits | AID 2690;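 active = superoxide response under a set limit, about three screen SD below normal, cut at about 65% in these data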;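 note: yeast aged for seven days with compound at 30 °C before DHE staining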
VLA-4 inh: inhibition in a human VLA-4 binding assay; 330,000 compounds, 0.2% hits; AID 2557; inhibition, % (about 7 µM as worked out from the volumes in the protocol); VLA-4 expressing cells, ligand binding flow cytometry; P13612; in the data active = inhibition above about 50%
Target sequence (P13612 whole entry, looked up): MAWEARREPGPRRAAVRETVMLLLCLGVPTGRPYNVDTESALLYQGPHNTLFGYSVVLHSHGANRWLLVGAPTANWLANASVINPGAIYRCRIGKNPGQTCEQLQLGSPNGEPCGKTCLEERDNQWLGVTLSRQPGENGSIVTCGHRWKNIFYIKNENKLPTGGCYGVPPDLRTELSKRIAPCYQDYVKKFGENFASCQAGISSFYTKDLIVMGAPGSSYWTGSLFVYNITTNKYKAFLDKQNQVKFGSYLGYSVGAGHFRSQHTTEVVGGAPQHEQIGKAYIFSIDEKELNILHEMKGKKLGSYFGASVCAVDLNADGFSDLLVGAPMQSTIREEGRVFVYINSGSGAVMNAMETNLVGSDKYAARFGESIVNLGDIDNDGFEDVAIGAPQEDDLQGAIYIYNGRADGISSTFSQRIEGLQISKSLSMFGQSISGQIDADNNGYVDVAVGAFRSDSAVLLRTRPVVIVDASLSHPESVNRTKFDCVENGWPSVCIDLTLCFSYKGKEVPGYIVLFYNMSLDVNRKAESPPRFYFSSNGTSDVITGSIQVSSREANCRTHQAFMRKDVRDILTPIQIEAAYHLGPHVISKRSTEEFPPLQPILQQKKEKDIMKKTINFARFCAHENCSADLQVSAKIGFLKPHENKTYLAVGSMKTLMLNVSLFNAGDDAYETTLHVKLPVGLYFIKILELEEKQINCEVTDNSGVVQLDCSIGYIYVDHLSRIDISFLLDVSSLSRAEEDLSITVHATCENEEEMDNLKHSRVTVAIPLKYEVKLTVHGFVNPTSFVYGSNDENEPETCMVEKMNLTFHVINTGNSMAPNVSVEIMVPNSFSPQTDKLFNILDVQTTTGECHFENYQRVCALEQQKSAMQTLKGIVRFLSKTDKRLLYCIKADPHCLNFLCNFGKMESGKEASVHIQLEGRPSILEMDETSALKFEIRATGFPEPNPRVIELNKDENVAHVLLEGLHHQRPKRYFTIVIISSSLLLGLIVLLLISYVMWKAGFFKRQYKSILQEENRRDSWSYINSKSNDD
ABCB6 inh MLPCN: human ABCB6 transporter inhibition | Q9NP58 | K562-ABCB6 porphyrin accumulation, flow cytometry, 1 h; active compounds read low | fluorescence ratio to DMSO, % at 10 µM | 360,000 compounds, 0.19% hits;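 active = fluorescence ratio to DMSO below 75%, the collection mean minus 3 SD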;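 note: signal is porphyrin accumulated inside mitochondria; lower ratio means ABCB6 inhibition with less porphyrin fluorescence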
SKN-1 inh: inhibitors of C. elegans SKN-1; C. elegans VP596 Pgst-4::GFP/RFP ratio, acrylamide-induced, 24 h; inhibition, % at 21.8 µM; 360,000 compounds, 0.49% hits;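 active = interference check ratio from 0.5 to 1.5 plus GFP to RFP signal ratio inhibition reaching or exceeding a fixed threshold, cut at about 30% in these data, passing the limit was not always enough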
CR mimetic CP: confirmation of caloric restriction mimetics inhibiting yeast age-related superoxide | 850 compounds, 1% hits | shares compounds with Yeast superoxide | superoxide response (% of plate), % at 10 µM | S. cerevisiae aging, superoxide DHE fluorescence; active compounds read low;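 active = superoxide signal below 65% of the plate average of sample wells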;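 note: cells aged with compound for 7 days at 30 degrees C before staining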
DHE counter: counter-screen for compounds affecting DHE oxidation and fluorescence in yeast | shares compounds with Yeast superoxide | S. cerevisiae BY4741, flow cytometry; active compounds read low | fluorescence response, % at 10 µM | 850 tested, under 10 active | AID 435000;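 active = fluorescence response below 15%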;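 note: lower means stronger quenching of DHE signal or ROS scavenging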
Large screens that a line does not name were inactive (follow-up assays come after a bar, where shown).

Cc1cccc(-c2noc(-c3csc([C@@H]4C[C@H](O)[C@@H](CO)O4)n3)n2)c1	none (no result: Platelet DG rel, Yeast superoxide, VLA-4 inh)
O=C(Nc1ccc2c(c1)OCCO2)C(c1ccncc1)n1c(=O)c(-c2cc3ccccc3[nH]2)nc2ccccc21 (stereo unspecified)	none (no result: Platelet DG rel, Yeast superoxide, VLA-4 inh, ABCB6 inh MLPCN)
COC(=O)C1C(=O)C=C(Nc2ccc(F)cc2)CC1c1ccc(OC)cc1 (stereo unspecified)	Yeast superoxide 65 | CR mimetic CP inactive | DHE counter inactive
COc1ccc(Cl)cc1-c1cc(C(=O)NCc2cccs2)[nH]n1	none (no result: Platelet DG rel, Yeast superoxide, VLA-4 inh)
OCCN(CCO)CC(O)CN(c1ccccc1)c1ccccc1 (stereo unspecified)	none
CCOC(=O)N1CCN(C(C(=O)NC2CCCC2)C(C)C)CC1 (stereo unspecified)	none (no result: Platelet DG rel, Yeast superoxide, VLA-4 inh, ABCB6 inh MLPCN)
CCn1c(O)c(/C=N/N=C/c2ccc(OC)cc2)c2cc(C3=NNC(=O)CC3)ccc21	none
CC(C)OC(=O)c1ccc2nc3ccccc3nc2c1	Yeast superoxide 53 | CR mimetic CP inactive | DHE counter inactive
Cc1c(F)cccc1NS(=O)(=O)c1ccccc1C#N	none | CR mimetic CP inactive | DHE counter inactive
CCN(CC)S(=O)(=O)c1ccc(N2CCCC2)c(NC(=O)Cc2c(F)cccc2Cl)c1	none | CR mimetic CP inactive | DHE counter inactive
CCOC(=O)c1cnc2c(F)ccc(F)c2c1Sc1ccccc1	Yeast superoxide 62 | CR mimetic CP inactive | DHE counter inactive
CCNC(=O)C1(C)CCCN(C(=O)c2ccc3c(c2)C(C)(C)CCC3(C)C)C1 (stereo unspecified)	none (no result: Platelet DG rel, Yeast superoxide, VLA-4 inh)
OCCN(CCO)CC(O)Cn1c2ccccc2c2ccccc21 (stereo unspecified)	none | CR mimetic CP inactive | DHE counter inactive
CCCn1cnc2cc(NCc3ccccn3)ccc21	none
COc1ccc2nc3ccccc3nc2c1N	Yeast superoxide 49 | CR mimetic CP 57 | DHE counter inactive
Cc1c(C(=O)NCc2ccc(Cl)c(Cl)c2)sc(=O)n1Cc1ccc(C(=O)N(C)C)cc1	none (no result: Platelet DG rel, Yeast superoxide, VLA-4 inh)
Cc1cc2nc(C)c(Cl)c(=O)n2[nH]1	none
CCOC(=O)[C@]12CCC=C1N(Cc1ccc3c(c1)OCO3)C(=O)[C@H](CC(=O)N1CCC(c3ccccc3)CC1)C2	none (no result: Platelet DG rel, Yeast superoxide, VLA-4 inh)
CCOc1ccc(Nc2cc3n(c(=O)n2)CCc2cc(OC)c(OC)cc2-3)cc1	none
COC(=O)[C@]12CCCCC=C1N(Cc1ccc(Cl)cc1Cl)C(=O)[C@H](CC(=O)N1CCSCC1)C2	none (no result: Platelet DG rel, Yeast superoxide, VLA-4 inh)
CC(C(=O)NC1CCCC1)n1c(C2CC2)nc2ccccc21 (stereo unspecified)	none (no result: Platelet DG rel, Yeast superoxide, VLA-4 inh, ABCB6 inh MLPCN)
CC(=NNC(=O)c1cccc(S(=O)(=O)N2CCCC2)c1)c1ccccc1	none (no result: Platelet DG rel)
COc1ccc(C(=O)O/N=C2\C(=O)N(C)c3ccccc32)cc1	none
O=C(C1CCCO1)N1CCN(c2c3c(nc4cc(-c5ccc(F)cc5)nn24)CCC3)CC1 (stereo unspecified)	Yeast superoxide 63.2 | CR mimetic CP inactive | DHE counter inactive
Cc1cc(=O)oc2c3c(cc(OCC(=O)N[C@@H](C)C(=O)O)c12)OC(C)(C)CC3	none
Cc1ccc(NC2=NCCC2)cc1Cl	Yeast superoxide 65 | CR mimetic CP inactive | DHE counter inactive
CCc1ccc(NC(=O)CSc2nnc(-c3ccco3)o2)cc1	Yeast superoxide 65 | CR mimetic CP inactive | DHE counter inactive
COC(=O)c1sc(NC(=O)OCc2ccccc2)nc1CCNC(=O)OC(C)(C)C	none (no result: Platelet DG rel, Yeast superoxide, VLA-4 inh, ABCB6 inh MLPCN)
OC[C@@H]1CN(Cc2ccc(-c3ccccc3)cc2)C[C@H](n2cnc3c(NCc4ccncc4)ncnc32)O1	none (no result: Platelet DG rel, Yeast superoxide, VLA-4 inh)
CCc1nc2c(OCC3COc4ccccc4O3)cccn2c1N(C)C(=O)c1cccs1 (stereo unspecified)	none (no result: Platelet DG rel, Yeast superoxide, VLA-4 inh)
CCc1nc2ccc(C(=O)Nc3cc(-c4ccccc4)ccc3OC)cn2c1N(C)C(=O)c1cccc(OC)c1	none (no result: Platelet DG rel, Yeast superoxide, VLA-4 inh)
O=C1c2c(O)ccc(O)c2C(=O)c2c(NCCNCCO)ccc(NCCNCCO)c21	Yeast superoxide 33 (no result: Platelet DG rel) | CR mimetic CP 46 | DHE counter 14
COc1ccccc1-c1ccc2c(c1)C(C)(Cc1ccc(OC(F)(F)F)cc1)C(=O)N2 (stereo unspecified)	none (no result: Platelet DG rel, Yeast superoxide, VLA-4 inh)
COc1ccc(OC)c(NC(=O)CS(=O)(=O)Cc2ccccc2)c1	none (no result: Yeast superoxide, VLA-4 inh)
CCN(C)C1CN(Cc2cn(Cc3cc(C)cc(C)c3)nn2)S(=O)(=O)C1 (stereo unspecified)	none (no result: Platelet DG rel, Yeast superoxide, VLA-4 inh)
CCOC(=O)C/C(C)=N/NC(=O)c1cccs1	Yeast superoxide 63 | CR mimetic CP inactive | DHE counter inactive
NS(=O)(=O)c1ccc(CCNC(=O)CNC(=O)COc2ccccc2)cc1	Yeast superoxide 55 | CR mimetic CP inactive | DHE counter inactive
C=CCN1C(=O)/C(=C\C=C2\N(C)c3ccccc3C2(C)C)SC1=S	Yeast superoxide 57 | CR mimetic CP inactive | DHE counter inactive
CC(C)(C)c1ccc(S(=O)(=O)NC(=O)C2(C)CCN2C(=O)Cc2ccccc2Cl)cc1 (stereo unspecified)	none (no result: Platelet DG rel, Yeast superoxide, VLA-4 inh)
CN1CCN(c2ccc(NC(=O)c3cc4ccccc4o3)cc2)CC1	none
O=c1c2ccccc2n(CC(O)CN2CCCCC2)c2ccccc12 (stereo unspecified)	none
CN(CC(O)Cn1c2ccccc2c2ccccc21)S(C)(=O)=O (stereo unspecified)	none | CR mimetic CP inactive | DHE counter inactive
Cc1nc2cc(-c3ccc(F)cc3)[nH]n2c(=O)c1C	none | CR mimetic CP inactive | DHE counter inactive
Cc1nc(-c2ccc(NC(=O)Cc3ccccc3)cc2)cs1	Yeast superoxide 64 | CR mimetic CP inactive | DHE counter inactive
COc1ccc(CN2CCN(Cc3ccc(Br)cc3)CC2)c(OC)c1OC	Yeast superoxide 45.9 | CR mimetic CP inactive | DHE counter inactive
CCCc1cc(C(=O)Nc2cccc([N+](=O)[O-])c2)cs1	Yeast superoxide 65 | CR mimetic CP inactive | DHE counter inactive
OC(CN1CCCCC1)Cn1c2ccccc2c2ccccc21 (stereo unspecified)	Yeast superoxide 46 | CR mimetic CP inactive | DHE counter inactive
CC(C)NC(=O)C1(C)CCN1Cc1ccc(Cl)cc1 (stereo unspecified)	none (no result: Platelet DG rel, Yeast superoxide, VLA-4 inh)
CCc1c(C)nc2cc(-c3ccc(Cl)cc3)[nH]n2c1=O	none | CR mimetic CP inactive | DHE counter inactive
Cc1nc2cc(-c3ccc(Br)cc3)[nH]n2c(=O)c1Cl	none | CR mimetic CP inactive | DHE counter inactive
CC(=O)n1c2ccccc2c2ccccc21	none | CR mimetic CP inactive | DHE counter inactive
O=c1cc(-c2ccccc2)nc2cc(-c3ccc(Br)cc3)[nH]n12	Yeast superoxide 52.6 | CR mimetic CP inactive | DHE counter inactive
CC(C)(C)NC(=O)c1cccc2c1-c1ccccc1C2=O	Yeast superoxide 42 | CR mimetic CP inactive | DHE counter inactive
CCN(CC)c1ccc2nc3ccccc3[n+](CC)c2c1	Yeast superoxide 65 | CR mimetic CP inactive | DHE counter inactive
CCCc1cc(=O)n2[nH]c(-c3ccc(Cl)cc3)cc2n1	none | CR mimetic CP inactive | DHE counter inactive
